Sfp PPTase inh = inhibitors of Bacillus subtilis Sfp phosphopantetheinyl transferase | Q9F4F7 | Biochemical Sfp PPTase activity, qHTS | Potency, µM, for inactives: largest response in the series, negative = inhibition, usual class: inhibitors | 3.5% of 310,000 active;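 further: the enzyme is Sfp with the accession as filed and its product quenches rhodamine fluorescence; 0% = enzyme reaction without inhibitor and -100% = no enzyme wells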
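Fluorescence-quenching assay with 15 nM Sfp, 5 uM rhodamine-CoA and 12.5 uM BHQ-2-labelled ybbR peptide in pH 7.6 Hepes/MgCl2 buffer. Enzyme was pre-incubated with compound for 15 min at room temperature. Rate was taken from the 30-min fluorescence change (525/598 nm).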
TrxR1 substrate = substrates of rat thioredoxin reductase 1. O89049. purified TrxR1 substrate turnover, NADPH consumption readout. Potency, µM (highest dose often 114 µM), inactives show at the highest dose activity change, negative = substrate turnover. 0.01% of 390,000 active; further: nearly all actives have a fitted effect of over 50% in size
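Rat TrxR1, dispensed at 90 nM, was prereduced with 400 uM NADPH (final) for 5 min at ~22 deg C, then incubated with compound 15 min before 400 uM selenite. A first-read NADPH fluorescence drop versus no-compound background flagged substrates.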
IDH1 R132H inh = human IDH1 R132H inhibition. O75874. IDH1-R132H enzyme, NADPH consumption, diaphorase/resazurin fluorescence. Potency, µM (highest dose often 76.6 µM), inactives show at the top dose activity change, negative = inhibition, actives largely listed as inhibitors. 0.093% of 390,000 active; further: nearly all actives have a fitted effect of over 65% in size
Target sequence (O75874 whole entry R132H, stated change not applied): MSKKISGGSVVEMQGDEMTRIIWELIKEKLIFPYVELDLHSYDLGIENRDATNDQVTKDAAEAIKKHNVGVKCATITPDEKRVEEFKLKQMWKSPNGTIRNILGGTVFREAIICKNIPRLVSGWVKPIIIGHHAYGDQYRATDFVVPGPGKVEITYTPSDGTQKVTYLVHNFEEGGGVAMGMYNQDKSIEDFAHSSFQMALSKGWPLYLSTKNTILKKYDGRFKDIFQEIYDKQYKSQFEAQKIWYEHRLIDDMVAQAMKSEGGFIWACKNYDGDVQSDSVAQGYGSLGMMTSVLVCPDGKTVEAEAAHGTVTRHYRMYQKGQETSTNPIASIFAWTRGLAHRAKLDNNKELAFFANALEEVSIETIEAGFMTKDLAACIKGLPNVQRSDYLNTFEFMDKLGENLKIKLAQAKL
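IDH1-R132H (0.5 ug/mL) preincubated 30 min with compound, then NADPH (0.016 mM) and alpha-KG (2 mM) added; 80 min at RT, pH 7.5. Remaining NADPH coupled via diaphorase/resazurin to fluorescence (540/590 nm); concentration-response curves normalized to no-enzyme control.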
VDR inh = inhibitors of human vitamin D receptor. P11473. VDR-SRC2-3 peptide fluorescence polarization, 2 h. 0.93% of 400,000 active. Potency, µM, without a hit: max response, negative = inhibition, actives largely listed as inhibitors
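Two reagent solutions held at 4 deg C in the dark were dispensed, compounds pinned at 23 nl, and the mixture incubated 2 h at room temperature. Read-out: fluorescence polarization of VDR–SRC2-3 peptide binding.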
PLK1 PBD block = blocks phosphopeptide binding to human PLK1 polo-box domain | P53350 | Plk1 PBD binding of FITC phosphopeptide, fluorescence polarization | Potency, µM, without a hit: max response, negative = inhibition, usual class: inhibitors | 2.8% of 360,000 active | AID 720504; further: series mostly up to about 57 µM; nearly all actives have a fitted effect of over 65% in size
TrxR1 inh = blocks rat thioredoxin reductase 1; O89049; recombinant rTrxR1, NADPH fluorescence consumption, selenite substrate; Potency, µM (doses to about 114 µM), for inactives: at the highest dose activity change, negative = inhibition, usual class: inhibitors; 1% of 390,000 active; AID 588453; further: nearly all actives have a fitted effect of over 65% in size
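Rat TrxR1 (90 nM in the dispensed reagent) was pre-reduced with 400 uM NADPH for 5 min at room temperature, then incubated with compound for 15 min. After 400 uM selenite was added, NADPH fluorescence (Ex 340/Em 450 nm) was followed for 8 min.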
* marks the source's active call; other numbers are inactive results; ? = inconclusive; . = no result shown; ! = not confirmed by another sample; [ ] = remark or other dose. The list is not random: actives were taken first. Their share in the collection is about 5.2%. The call rests on the fitted dose curve; in most records, active means well fitted curve in the direction sought with a large enough effect; inconclusive means small, poorly fitted or top-dose-only effect, or another doubt; inactive means no such curve, though single readings can be large; an effect the other way counts as inactive or inconclusive. Unless noted, on the % scale 0 is the no-effect control and ±100 the full control effect; potency means the concentration at half of the fitted maximal effect.

SMILES	Sfp PPTase inh	TrxR1 substrate	IDH1 R132H inh	VDR inh	PLK1 PBD block	TrxR1 inh
Cc1cc(/C=C(\C#N)C(=O)O)c(C)n1-c1ccc(Br)cc1	2.1%	-9.2%	-1.1%	-8.4%	33.6µM*	-11.6%
C=CCOC(=O)C1=C(C)Nc2[nH]c(=O)[nH]c(=O)c2C1c1cccc(OC)c1 (stereo not drawn)	-1.7%	.	.	.	.	.
COc1cccc(C(=O)CSc2nnc(-c3ccco3)n2CC2CCCO2)c1 (stereo not drawn)	8.6%	1.5%	1.6%	-11.1%	-3.8%	-9.6%
CN=c1c([N+](=O)[O-])nn(-c2ccc3c(c2)OCCO3)n1O	9.2%	-2.0%	14.4%	-18.5%	23.8µM*	8.7%
COc1cccc(-c2nccc(NCc3cccs3)n2)c1	79.4µM*	.	.	?	.	.
CC(=O)CCC(=O)O	8.2%	.	.	5.8%	.	.
CCOc1cccc(=O)c2c(C)n(Cc3ccco3)c(C)c12	39.8µM*	0.0%	3.7%	-0.9%	-1.3%	-12.4%
CC(C(=O)Nc1ccc(O)cc1)c1cccc(C(=O)c2ccccc2)c1 (stereo not drawn)	11.5%	-0.7%[57.1 µM]	-0.3%	-15.4%	11.9µM*	10.8%[57.1 µM]
CCOC(=O)C1CCN(CCC(=O)Nc2ccccc2OC)CC1	.	-1.5%	-23.4%	3.3%	.	-1.8%
CC(C)C[C@H](NC(=O)[C@H](CC(C)C)NC(=O)[C@H](Cc1ccccc1)NC(=O)[C@@H](N)CO)C(=O)N[C@@H](CCCNC(=N)N)C(=O)N[C@@H](CC(N)=O)C(=O)N1CCC[C@H]1C(=O)N[C@@H](CC(N)=O)C(=O)N[C@@H](CC(=O)O)C(=O)N[C@@H](CCCCN)C(=O)N[C@@H](Cc1ccc(O)cc1)C(=O)N[C@@H](CCC(=O)O)C(=O)N1CCC[C@H]1C(=O)N[C@@H](Cc1ccccc1)C(=O)O	3.4%	.	.	-5.6%	.	.
CCOc1cc(/C=N\NC(=O)OC(C)(C)C)ccc1OC(=O)c1ccco1	-4.0%	-3.7%	-7.9%	-17.2%	21.2µM*	15.8%[57.1 µM]
COC(=O)NNC(=O)C12CC3CC(CC(C3)C1)C2	19.3%	-10.3%	10.2%	18.1%	-12.5%	-14.3%
COc1ccc2c(c1)C1=NN(/C(C)=C/C(C)=O)C(c3ccc(F)cc3)C1CC2 (stereo not drawn)	-8.5%	-9.4%	7.2%	?	2.4%	-11.9%
CC(C)(C)c1cnnn1-c1ccc(C(=O)CCl)cc1	-14.0%	-2.0%	9.9%	79.4µM*	6.7µM*	-35.5%
CCOC(=O)C1=C(c2ccccc2)NC(=O)NC1c1cc(Cl)c(O)c(OC)c1 (stereo not drawn)	-4.3%	-0.3%[57.1 µM]	9.2%	2.0%	1.8%	5.0%[57.1 µM]
Nc1nc(=S)c2ncn(C3OC(CO)C(O)C3O)c2[nH]1 (stereo not drawn)	6.31µM*	2.7%[57.1 µM]	-2.1%	70.8µM*	10.6µM*	-52.5%
CCCCCOC(=O)c1[nH]c2c(c1C)C(=O)C(C(=O)OC)C(C)C2 (stereo not drawn)	-15.3%	-4.8%[57.1 µM]	-0.2%	?	2.99µM*	3.9%[57.1 µM]
CCCn1c(-c2ccc(F)cc2)nc2c(NCC3CCN(C)CC3)nc(C)nc21	13.5%	.	.	.	.	.
CCN1C(=O)[C@H]2[C@@H](c3ccc(-c4cccc(Cl)c4)c(OC)c3)N3CCC[C@@]3(C(=O)OC)[C@H]2C1=O	.	15.3%[57.1 µM]	-2.8%	21.3%	-10.1%	15.8%
O=C1CC(c2ccc3c(c2)OCCO3)Oc2ccccc21 (stereo not drawn)	-3.5%	-12.1%	-7.3%	-13.9%	8.44µM*	-18.2%
Fc1cccc(CSc2ccc(-c3ccco3)nn2)c1	15.8µM*	2.9%	3.5%	-25.4%	-8.4%	?
Cc1nn2c(-c3ccco3)nnc2c2ccccc12	5.3%	-9.2%	3.3%	-0.7%	-3.4%	79.4µM*
O=[N+]([O-])c1ccc(N=NNc2ccccc2)cc1	-10.8%	-3.7%	13.5%	-23.5%	29.9µM*	12.9%
C=CCN1CC(O)=C(c2ccccc2)C1=N	8.3%	6.2%	0.0%	8.5%	-3.4%	15.9%
CCN1CCN(C(=S)NCCc2ccccc2)CC1	-26.3%	4.0%	-0.3%	-13.0%	-6.9%	10.3%
SMILES	Sfp PPTase inh	TrxR1 substrate	IDH1 R132H inh	VDR inh	PLK1 PBD block	TrxR1 inh
CS(=O)(=O)c1ccc2nc(NC(=O)c3ccccc3)sc2c1	15.1%	-5.6%	1.7%	-17.2%	-9.0%	1.5%[57.1 µM]
Cc1cc(NC(=O)Cn2cnc3sc(C)c(C)c3c2=O)no1	.	7.2%	-0.4%	-20.5%	-2.5%	26.6%
CCOC(=O)c1c(C)[nH]c(C)c1S(=O)(=O)N1CCCC(C(=O)N2CCN(c3ccccc3F)CC2)C1 (stereo not drawn)	.	-10.4%[57.1 µM]	-13.7%	6.9%	.	-2.6%[57.1 µM]
COC(=O)[C@H](C)NC(=O)NCCC1=CCCCC1	12.0%	6.5%[57.1 µM]	7.1%	-25.1%	29.9µM*	23.5%[57.1 µM]
COc1ccc(-c2noc(CSc3nnc(C)n3-c3ccc(C)c(C)c3)n2)c(OC)c1	.	-6.2%	13.2%	4.6%	.	-4.0%
COc1ccc(NC(=O)CC2C(=O)N(c3ccccc3)C(=O)N2C2CCCCC2)cc1 (stereo not drawn)	.	1.5%	-2.8%	-12.9%	.	4.4%
O=C(NCc1ccccn1)c1cccc(NS(=O)(=O)c2ccc(Br)cc2)c1	.	-1.0%	-0.4%	7.4%	-4.9%	-8.6%
Cc1ccc(-c2noc(C3CCCN(S(=O)(=O)c4ccc5ccccc5c4)C3)n2)o1 (stereo not drawn)	-18.1%	8.6%	9.8%	5.6%	-10.9%	-16.0%
CC1(OC(=O)c2ccc(Cl)nc2)C(=O)C=c2cc(-c3ccsc3)ncc2=C1OC(=O)C1CCCC1 (stereo not drawn)	6.1%	.	.	.	.	.
COc1c(O)c(O)cc2c1oc1c3cc(C)ccc3oc(=O)c21	79.4µM*	.	.	.	.	.
O=C(CSc1nnnn1C1CCCC1)Nc1cccc(NC(=O)c2ccco2)c1	11.3%	5.1%	7.8%	-3.7%	-4.4%	-0.2%
O=C(Oc1ccc(C(=S)N2CCOCC2)cc1)c1cccc(Cl)c1	39.8µM*	3.5%[57.1 µM]	8.5%	-18.6%	?	8.6%[57.1 µM]
Cc1ccc(-c2nnn(CC(=O)N(c3ccccc3F)C(C(=O)NC3CCCC3)c3ccco3)n2)o1 (stereo not drawn)	6.9%	5.5%	-2.2%	17.4%	-7.3%	21.8%
O=[N+]([O-])c1ccc(/C=N/NC(=S)Nc2ccccc2)o1	?	-14.2%	7.6%	-7.2%	?	17.8µM*

High-throughput results (PubChem BioAssay)
